Common to all, as to assay: DAPPL (digital affinity profiling via proximity ligation, sequencing); 10 mM Tris-HCl pH 7.5, 50 mM NaCl, 1 mM DTT, 4% glycerol, room temperature, 30 min; GST-TFs on glutathione beads, 16-mer random dsDNA library, 0.1% formaldehyde crosslink after washing; high values mean tight binding
What all share (conditions): protein: recombinant; tags: N-terminal GST; dsDNA, one strand shown

Assay [1] deals with T1, ELK1 (Homo sapiens, UniProt P19419 1-428).
T1 sequence: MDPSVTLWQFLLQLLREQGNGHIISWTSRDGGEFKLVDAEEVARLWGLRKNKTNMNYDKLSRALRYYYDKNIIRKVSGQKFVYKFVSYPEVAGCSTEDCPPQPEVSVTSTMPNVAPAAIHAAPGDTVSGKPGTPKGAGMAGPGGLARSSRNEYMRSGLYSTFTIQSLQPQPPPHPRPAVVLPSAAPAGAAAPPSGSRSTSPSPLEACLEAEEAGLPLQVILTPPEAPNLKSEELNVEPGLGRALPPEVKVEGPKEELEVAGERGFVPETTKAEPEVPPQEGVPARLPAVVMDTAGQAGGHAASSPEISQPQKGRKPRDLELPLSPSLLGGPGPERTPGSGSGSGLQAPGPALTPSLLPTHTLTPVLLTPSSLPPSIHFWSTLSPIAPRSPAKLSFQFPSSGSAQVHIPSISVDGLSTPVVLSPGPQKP
In a few lines:
(§1)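 The binding signal reported is, for every hexamer, its read frequency for a factor over its read frequency for the tag-only sample. Reads came from pools of yeast-expressed, GST-fused human transcription factors on glutathione beads, barcoded with DNA and mixed with that sample, which were incubated with 200 nmole of a random double-stranded 16-mer DNA library in Tris/NaCl/DTT/glycerol buffer at room temperature for 30 min. After washing, the pools were crosslinked with 0.1% formaldehyde, proximity-ligated with BsaI/T4 ligase for 1 h at 37 °C, PCR-amplified and sequenced on an Illumina NextSeq500.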

In assay [2] the target is T2, GABPA (Homo sapiens, UniProt Q06546 1-454).
T2 sequence: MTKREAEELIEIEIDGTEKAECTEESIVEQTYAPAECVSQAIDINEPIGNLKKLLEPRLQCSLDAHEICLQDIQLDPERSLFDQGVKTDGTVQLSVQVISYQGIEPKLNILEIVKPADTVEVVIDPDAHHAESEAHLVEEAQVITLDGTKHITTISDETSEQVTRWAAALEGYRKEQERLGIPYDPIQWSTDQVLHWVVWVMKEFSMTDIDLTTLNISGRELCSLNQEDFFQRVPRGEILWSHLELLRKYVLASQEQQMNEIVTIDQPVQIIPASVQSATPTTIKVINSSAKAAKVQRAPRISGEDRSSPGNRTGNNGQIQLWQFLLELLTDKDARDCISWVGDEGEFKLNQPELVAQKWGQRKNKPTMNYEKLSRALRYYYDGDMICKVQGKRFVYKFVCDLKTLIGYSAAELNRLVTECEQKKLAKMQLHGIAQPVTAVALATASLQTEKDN
In a few lines:
as §1

Assay [3] deals with T3, ERG (Homo sapiens, UniProt P11308 1-479).
T3 sequence: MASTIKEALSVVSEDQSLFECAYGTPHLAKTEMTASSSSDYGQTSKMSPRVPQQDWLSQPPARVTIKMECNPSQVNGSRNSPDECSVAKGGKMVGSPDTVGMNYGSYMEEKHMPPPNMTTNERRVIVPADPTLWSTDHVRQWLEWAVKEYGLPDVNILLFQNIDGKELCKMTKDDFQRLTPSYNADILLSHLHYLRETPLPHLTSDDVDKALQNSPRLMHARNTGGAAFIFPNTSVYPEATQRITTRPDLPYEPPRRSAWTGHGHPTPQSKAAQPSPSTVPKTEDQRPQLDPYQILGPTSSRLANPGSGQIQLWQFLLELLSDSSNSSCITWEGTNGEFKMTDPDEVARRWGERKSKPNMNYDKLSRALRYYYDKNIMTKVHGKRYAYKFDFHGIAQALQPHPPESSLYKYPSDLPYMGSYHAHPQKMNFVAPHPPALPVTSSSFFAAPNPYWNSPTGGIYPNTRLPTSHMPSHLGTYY
In a few lines:
as §1

For assay [4], the target named is ELF1 (Homo sapiens, UniProt P32519 1-619). In a few lines: as §1
For assay [5], the target named is T4, EHF (Homo sapiens, UniProt Q9NZC4 1-300).
T4 sequence: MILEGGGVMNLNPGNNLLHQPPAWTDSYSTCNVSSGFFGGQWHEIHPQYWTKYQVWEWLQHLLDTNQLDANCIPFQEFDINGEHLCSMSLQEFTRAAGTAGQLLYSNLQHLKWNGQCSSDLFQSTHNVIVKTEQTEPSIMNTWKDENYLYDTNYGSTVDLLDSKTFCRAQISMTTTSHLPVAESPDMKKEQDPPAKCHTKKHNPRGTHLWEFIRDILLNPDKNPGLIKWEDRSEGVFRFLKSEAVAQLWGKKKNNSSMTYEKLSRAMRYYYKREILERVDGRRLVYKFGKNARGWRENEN
In outline: as §1

The target of assay [6] is SPIB (Homo sapiens, UniProt Q01892 1-262). In a few lines:
as §1

For assay [7], the target named is T5, FEV (Homo sapiens, UniProt Q99581 1-238).
T5 sequence: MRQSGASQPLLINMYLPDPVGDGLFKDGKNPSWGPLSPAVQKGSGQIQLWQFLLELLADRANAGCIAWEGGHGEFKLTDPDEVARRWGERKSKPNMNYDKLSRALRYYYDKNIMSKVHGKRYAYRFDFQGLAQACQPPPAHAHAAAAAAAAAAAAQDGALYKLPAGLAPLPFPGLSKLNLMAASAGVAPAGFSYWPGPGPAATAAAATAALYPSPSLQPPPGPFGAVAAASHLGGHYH
In a few lines: as §1

Assay [8] deals with ETV5 (Homo sapiens, UniProt P41161 1-510). In outline: as §1
In assay [9] the target is T6, ELK4 (Homo sapiens, UniProt P28324-2 1-405).
T6 sequence: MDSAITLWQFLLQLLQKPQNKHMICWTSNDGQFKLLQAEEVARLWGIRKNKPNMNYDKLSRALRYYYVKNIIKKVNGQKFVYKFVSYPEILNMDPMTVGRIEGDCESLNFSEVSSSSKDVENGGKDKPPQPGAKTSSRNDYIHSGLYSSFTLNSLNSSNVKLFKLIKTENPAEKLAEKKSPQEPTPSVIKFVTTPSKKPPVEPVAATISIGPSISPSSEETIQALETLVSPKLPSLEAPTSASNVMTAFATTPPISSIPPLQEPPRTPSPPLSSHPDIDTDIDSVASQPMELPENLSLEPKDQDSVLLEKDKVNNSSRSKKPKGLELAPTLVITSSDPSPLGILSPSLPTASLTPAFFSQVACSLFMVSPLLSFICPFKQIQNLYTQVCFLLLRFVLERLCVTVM
In a few lines:
as §1

The target of assay [10] is T7, ELF3 (Homo sapiens, UniProt P78545 1-371).
T7 sequence: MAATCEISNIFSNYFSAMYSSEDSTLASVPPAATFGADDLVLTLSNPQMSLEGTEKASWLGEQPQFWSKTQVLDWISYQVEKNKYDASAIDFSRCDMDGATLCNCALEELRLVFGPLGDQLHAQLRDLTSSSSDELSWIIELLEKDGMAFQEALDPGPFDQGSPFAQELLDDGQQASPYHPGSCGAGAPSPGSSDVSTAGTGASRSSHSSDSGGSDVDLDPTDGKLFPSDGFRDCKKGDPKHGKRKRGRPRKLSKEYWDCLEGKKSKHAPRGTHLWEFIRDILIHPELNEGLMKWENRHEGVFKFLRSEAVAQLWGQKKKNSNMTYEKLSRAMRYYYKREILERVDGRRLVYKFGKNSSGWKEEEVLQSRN
In a few lines: as §1

The target in assay [11] is ETV1 (Homo sapiens, UniProt P50549 1-477). In outline:
as §1

In assay [12] the target is T8, ERF (Homo sapiens, UniProt P50548 1-548).
T8 sequence: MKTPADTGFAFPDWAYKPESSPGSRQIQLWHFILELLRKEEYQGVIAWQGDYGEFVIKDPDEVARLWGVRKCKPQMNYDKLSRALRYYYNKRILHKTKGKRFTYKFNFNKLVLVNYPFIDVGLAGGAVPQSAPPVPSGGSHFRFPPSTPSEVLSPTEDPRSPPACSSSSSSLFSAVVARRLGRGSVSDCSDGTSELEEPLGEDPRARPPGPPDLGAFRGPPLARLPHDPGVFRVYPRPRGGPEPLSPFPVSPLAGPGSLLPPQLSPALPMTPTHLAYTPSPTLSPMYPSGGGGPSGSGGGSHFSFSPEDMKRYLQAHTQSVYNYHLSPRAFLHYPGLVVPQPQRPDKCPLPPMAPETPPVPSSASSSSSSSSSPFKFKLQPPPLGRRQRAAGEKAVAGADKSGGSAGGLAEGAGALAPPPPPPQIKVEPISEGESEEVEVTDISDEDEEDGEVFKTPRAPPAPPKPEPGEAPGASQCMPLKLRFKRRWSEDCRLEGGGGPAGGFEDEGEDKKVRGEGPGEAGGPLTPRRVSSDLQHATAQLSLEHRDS
In outline: as §1

The target in assay [13] is T9, ETV3L (Homo sapiens, UniProt Q6ZN32 1-361).
T9 sequence: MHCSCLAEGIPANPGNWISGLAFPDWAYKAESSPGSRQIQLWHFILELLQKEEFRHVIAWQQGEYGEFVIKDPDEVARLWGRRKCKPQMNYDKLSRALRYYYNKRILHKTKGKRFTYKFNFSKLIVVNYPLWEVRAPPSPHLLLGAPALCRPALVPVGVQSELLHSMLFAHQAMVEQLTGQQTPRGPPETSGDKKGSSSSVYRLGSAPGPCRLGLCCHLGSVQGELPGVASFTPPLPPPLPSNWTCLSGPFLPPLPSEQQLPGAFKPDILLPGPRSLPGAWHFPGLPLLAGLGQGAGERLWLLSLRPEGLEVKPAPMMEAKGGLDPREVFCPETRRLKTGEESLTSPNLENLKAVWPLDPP
In outline:
as §1

Assay [14] concerns the target T10, ETS2 (Homo sapiens, UniProt P15036 1-469).
T10 sequence: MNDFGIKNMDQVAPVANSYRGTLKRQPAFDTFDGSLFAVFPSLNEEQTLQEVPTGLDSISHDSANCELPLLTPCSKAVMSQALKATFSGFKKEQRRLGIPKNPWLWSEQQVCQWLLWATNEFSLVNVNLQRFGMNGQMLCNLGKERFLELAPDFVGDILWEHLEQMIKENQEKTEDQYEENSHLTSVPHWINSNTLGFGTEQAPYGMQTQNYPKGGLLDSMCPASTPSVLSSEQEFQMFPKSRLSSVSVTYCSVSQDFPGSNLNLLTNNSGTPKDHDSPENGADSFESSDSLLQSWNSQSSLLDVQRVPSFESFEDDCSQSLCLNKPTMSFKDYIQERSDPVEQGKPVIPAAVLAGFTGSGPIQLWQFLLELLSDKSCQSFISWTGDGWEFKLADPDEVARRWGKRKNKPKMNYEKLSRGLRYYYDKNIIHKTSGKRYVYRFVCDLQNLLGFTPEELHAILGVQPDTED
In outline: as §1

Assay [15] has as its target T11, SPDEF (Homo sapiens, UniProt O95238 1-335).
T11 sequence: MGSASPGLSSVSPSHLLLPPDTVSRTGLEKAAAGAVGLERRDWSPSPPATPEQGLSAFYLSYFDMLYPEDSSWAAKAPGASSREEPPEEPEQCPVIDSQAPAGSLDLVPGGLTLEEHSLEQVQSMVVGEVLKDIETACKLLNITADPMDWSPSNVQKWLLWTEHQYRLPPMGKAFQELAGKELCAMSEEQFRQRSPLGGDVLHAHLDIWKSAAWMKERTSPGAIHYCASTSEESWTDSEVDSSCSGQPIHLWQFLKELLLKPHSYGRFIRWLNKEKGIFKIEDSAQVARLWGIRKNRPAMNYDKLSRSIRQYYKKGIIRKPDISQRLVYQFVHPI
In a few lines:
as §1

The target of assay [16] is T12, ETV7 (Homo sapiens, UniProt Q9Y603 1-341).
T12 sequence: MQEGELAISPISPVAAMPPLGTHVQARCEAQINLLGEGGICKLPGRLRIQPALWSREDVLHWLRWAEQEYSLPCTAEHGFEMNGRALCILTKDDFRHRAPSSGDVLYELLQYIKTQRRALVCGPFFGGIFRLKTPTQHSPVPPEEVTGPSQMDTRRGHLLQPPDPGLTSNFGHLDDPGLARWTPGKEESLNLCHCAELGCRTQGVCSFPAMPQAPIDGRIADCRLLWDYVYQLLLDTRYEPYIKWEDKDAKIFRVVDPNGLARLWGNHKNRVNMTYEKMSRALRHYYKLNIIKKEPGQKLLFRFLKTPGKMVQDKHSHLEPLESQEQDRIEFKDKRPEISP
In a few lines:
as §1

In assay [17] the target is T13, ETV3 (Homo sapiens, UniProt P41162-2 1-143).
T13 sequence: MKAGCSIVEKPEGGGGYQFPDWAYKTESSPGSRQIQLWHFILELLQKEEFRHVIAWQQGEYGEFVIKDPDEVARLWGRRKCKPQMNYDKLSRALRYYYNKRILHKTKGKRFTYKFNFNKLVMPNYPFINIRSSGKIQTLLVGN
In a few lines: as §1

For assay [18], the target named is ETV6 (Homo sapiens, UniProt P41212 1-452). In a few lines:
as §1

Chain of ETV1 (P50549 whole entry): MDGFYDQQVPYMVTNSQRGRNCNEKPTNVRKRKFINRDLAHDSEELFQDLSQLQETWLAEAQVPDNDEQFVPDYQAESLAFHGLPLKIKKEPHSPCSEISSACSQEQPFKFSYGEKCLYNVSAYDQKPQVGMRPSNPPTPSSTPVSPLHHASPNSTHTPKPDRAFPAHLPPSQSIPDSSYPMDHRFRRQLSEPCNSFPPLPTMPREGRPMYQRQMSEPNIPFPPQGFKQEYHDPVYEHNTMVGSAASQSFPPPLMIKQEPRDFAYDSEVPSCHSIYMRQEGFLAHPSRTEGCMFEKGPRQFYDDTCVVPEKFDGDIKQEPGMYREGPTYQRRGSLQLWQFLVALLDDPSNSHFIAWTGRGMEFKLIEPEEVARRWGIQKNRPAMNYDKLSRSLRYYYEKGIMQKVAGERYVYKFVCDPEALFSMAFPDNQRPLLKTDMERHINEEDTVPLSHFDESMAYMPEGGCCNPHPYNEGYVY
Chain of ETV6 (P41212 whole entry): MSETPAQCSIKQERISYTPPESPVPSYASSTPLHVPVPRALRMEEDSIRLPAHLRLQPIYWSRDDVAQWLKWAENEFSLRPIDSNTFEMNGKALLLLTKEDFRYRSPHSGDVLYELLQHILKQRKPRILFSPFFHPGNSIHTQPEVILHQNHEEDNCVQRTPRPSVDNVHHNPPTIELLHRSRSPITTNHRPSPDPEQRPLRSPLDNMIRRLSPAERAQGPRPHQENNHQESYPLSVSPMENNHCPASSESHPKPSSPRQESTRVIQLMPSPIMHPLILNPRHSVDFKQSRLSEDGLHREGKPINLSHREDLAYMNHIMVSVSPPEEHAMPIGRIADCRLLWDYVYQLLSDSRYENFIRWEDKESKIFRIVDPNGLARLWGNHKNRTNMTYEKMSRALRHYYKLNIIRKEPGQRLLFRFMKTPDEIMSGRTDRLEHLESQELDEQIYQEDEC
Chain of SPIB (Q01892 whole entry): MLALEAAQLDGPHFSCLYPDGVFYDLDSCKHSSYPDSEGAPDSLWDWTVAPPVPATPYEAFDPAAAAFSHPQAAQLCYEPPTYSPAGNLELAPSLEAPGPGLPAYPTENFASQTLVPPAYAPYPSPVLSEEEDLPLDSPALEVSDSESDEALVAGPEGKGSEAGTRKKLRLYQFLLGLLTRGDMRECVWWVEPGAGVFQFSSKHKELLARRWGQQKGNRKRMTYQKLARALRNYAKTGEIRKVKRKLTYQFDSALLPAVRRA
Chain of ETV5 (P41161 whole entry): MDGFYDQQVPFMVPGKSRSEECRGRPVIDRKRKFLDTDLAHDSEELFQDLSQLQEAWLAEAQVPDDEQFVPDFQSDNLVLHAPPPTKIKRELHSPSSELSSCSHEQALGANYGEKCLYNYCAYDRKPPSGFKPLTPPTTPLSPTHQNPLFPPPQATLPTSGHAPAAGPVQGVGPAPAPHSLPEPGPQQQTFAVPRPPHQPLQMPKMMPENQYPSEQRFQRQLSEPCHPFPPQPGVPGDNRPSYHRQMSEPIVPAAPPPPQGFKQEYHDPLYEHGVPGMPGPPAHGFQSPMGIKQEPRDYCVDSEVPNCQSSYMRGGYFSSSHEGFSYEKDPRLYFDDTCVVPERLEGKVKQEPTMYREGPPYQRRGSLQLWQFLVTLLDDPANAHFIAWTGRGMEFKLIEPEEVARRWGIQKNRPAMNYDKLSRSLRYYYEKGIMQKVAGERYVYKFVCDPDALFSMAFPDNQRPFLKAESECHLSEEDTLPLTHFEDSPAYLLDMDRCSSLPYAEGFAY
Chain of ELF1 (P32519 whole entry): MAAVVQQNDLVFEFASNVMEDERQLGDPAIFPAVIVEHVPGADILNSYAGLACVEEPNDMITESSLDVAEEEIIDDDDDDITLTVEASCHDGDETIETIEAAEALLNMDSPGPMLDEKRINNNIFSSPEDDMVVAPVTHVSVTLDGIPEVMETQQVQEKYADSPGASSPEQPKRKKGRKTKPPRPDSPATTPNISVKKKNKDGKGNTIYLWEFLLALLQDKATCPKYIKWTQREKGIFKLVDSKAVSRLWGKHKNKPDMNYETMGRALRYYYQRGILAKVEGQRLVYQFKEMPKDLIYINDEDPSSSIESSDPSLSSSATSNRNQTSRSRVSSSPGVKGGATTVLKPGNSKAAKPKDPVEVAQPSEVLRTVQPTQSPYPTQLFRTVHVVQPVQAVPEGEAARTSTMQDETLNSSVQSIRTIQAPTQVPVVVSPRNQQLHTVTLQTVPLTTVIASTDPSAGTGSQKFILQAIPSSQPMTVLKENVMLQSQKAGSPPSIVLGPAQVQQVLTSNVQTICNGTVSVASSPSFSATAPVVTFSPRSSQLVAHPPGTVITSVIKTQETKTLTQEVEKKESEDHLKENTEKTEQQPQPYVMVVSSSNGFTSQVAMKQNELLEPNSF

Regarding TGTAAG, the binding signal is 1.06 fold enrichment (6-mer frequency, TF over GST control) in assay [1]; 1.03 fold enrichment (6-mer frequency, TF over GST control) in assay [2]; 1.07 fold enrichment (6-mer frequency, TF over GST control) in [3]; 1.11 fold enrichment (6-mer frequency, TF over GST control) in [4]; 1.16 fold enrichment (6-mer frequency, TF over GST control) in [5]; 1.06 fold enrichment (6-mer frequency, TF over GST control) in assay [6]. The binding signal in assay [7] is 1.06 fold enrichment (6-mer frequency, TF over GST control); in [8], 1.08 fold enrichment (6-mer frequency, TF over GST control); in assay [9] it was 1.06 fold enrichment (6-mer frequency, TF over GST control); in [10] it was 1.3 fold enrichment (6-mer frequency, TF over GST control); in assay [11], 1.06 fold enrichment (6-mer frequency, TF over GST control); in assay [12], 1.11 fold enrichment (6-mer frequency, TF over GST control). In addition, the binding signal is 1.03 fold enrichment (6-mer frequency, TF over GST control) in assay [13]; 1.04 fold enrichment (6-mer frequency, TF over GST control) in assay [14]; 1.13 fold enrichment (6-mer frequency, TF over GST control) in assay [15]; 1.04 fold enrichment (6-mer frequency, TF over GST control) in [16]; 1.17 fold enrichment (6-mer frequency, TF over GST control) in assay [17]; 1.14 fold enrichment (6-mer frequency, TF over GST control) in assay [18].
